Experimental data reported in PubChem BioAssay AID1508600 (Functional Genomics Laboratory (NCATS/FGL), 2020).
In all, about 53,000 sequences went through this assay and about 3,700 (7%) were called active. Many of the other results were omitted from the sample, so actives are more common in it than they were. A number with no mark means an inactive call.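 The calls were made as follows: active = gene knockdowns whose robust z-score for IL-1 alpha signal is at least 2 or at most -2, so actives lie on both sides; inactive = the rest.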

assay: Components of the Cytosolic LPS Sensing Pathway: Gene Identification via Genome-wide siRNA Screen; conditions: RAW264.7 macrophages, IL-1a HTRF, actives lie on both sides, screened at 100 nM (by protocol), cells primed 5 h with Pam3CSK4 first;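 also: robust z of the log signal after scaling to non-targeting control siRNA wells of the plate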
In short: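 RAW264.7; siRNA 100 nM final, RNAiMAX, 48h 37 degrees C; Pam3CSK4 5 h; LipidA + TransIT-TKO 24 h; IL-1a HTRF; CellTiter-Glo viability; robust z vs negative-control median.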

Sequence	z-score
GGCCAAGUUCCAUAUCACCTT against Eefsec	0.46
GGAGAGAGAUGCCCAAAUCTT against Zfp507	-0.362
GGCGAGAAACCUUUCAGAUTT against Zic4	4.72 (active)
CCUCUACGAUGACUGGAUGTT against Sh3bp1	0.227
GAUCCGUUGGGAAAAGAACTT against Ssbp4	-0.881
GCUCAUUCGUCCUCACAGUTT against Olfr312	-1.11
GGAAAUGAAGCAUCUGUAUTT against Txnip	-2.3 (active)
GGUUGUUAGAGAUUUGACCTT against Kctd12	-0.208
CCUGGUACAAGGAACCAGUTT against Zim1	0.285
GGAGGAAGAAGACUCAGAATT against Prkag2	3.46 (active)
GCUACCAUCUGCUAAUACATT against Smg1	3.65 (active)
GCGAGAUUCUUAAAGAAAUTT against Brdt	0.645
GCCUUUUGAUGCUUCCUCUTT against Rusf1	-0.696
GGAGUAGUAGCUAUUAUAUTT against Kctd9	1.89
GGCCUAUAAGUUGGACUCCTT against Sstr5	-0.897
GGUGGUUUUGUUUCUUUUUTT against Tab3	0.643
GGAAGACUCACGGCUCAAATT against Ccdc124	-1.48
GGUCAUCAGCUUGUAACCATT against Mmadhc	-1.37
UGGAAGCCUUAUGCCGUCUTT against Gpr31b	0.895
GCCUUUCUUCAGUGUUCACTT against Gm128	0.498
GCCAAAAAAGCUGUCAGUUTT against Nkx2-3	-1.11
GGAAGGAGCUUCGAAAAAATT against Pex16	0.129
GCUAAACUCCACCAAGACATT against Grid2ip	0.338

Sequence	z-score
GCCCUUCGUGAUGAAGAAUTT against B4galt3	0.829
GGCAUGGAAUAUGAUGUUATT against Nlrp9b	-1.72
GCCCAAUAGAAGCUGGAUGTT against Tex29	-1.99
GGAACUGUUUCUCUUUCCUTT against Rad9a	-1.45
CCAGCAAAUGAGAGGUCUGTT against Olfr1024	0.676
GCAUUCGAAGCUCUUCUAATT against 4930474M22Rik	-1.89
GGUAGAAGAGUCUGAUCAUTT against Sfrp1	-0.0589
GGCAGCAUUACACUGAAUCTT against Slc36a4	0.436
GGAUCUGACAAGGUACAAGTT against Acsm5	0.145
GGGCAUACAUAUAACCUAUTT against Fermt2	-0.285
CGUGAUUUCAGUGAGGGUGTT against Tarsl2	0.996
GGACAAUGAACUGAUUACCTT against Ap1s2	0.992
GCUGAAGGCGACAAUGGAUTT against Ak2	-0.0901
GCCAAGCUUACUCAGAUUUTT against Mslnl	2.45 (active)
GCGGUGAUGAGAGAAACCATT against Zfp617	0.872
GGACCUGAACGAUCUCGUUTT against Cyp4a12a	1.65
GGACGAUCAUGACAAGAUGTT against Psmb2	-2.35 (active)
GGACUUCUAAAAAUCUCUGTT against Gabrb2	0.746
GGAGUCAACACACAUCAAGTT against Zfp13	1
GCAUGUUUCUAAACUUAGUTT against Sh3rf2	-0.432
GGCUGUGUUGUCGAUUUCCTT against Nkain3	0.351
GGAGAAGGGCCUGAAGUAUTT against Lsm5	-1.77
CCAACGAAGCCAAUAAAUGTT against Pmis2	-2.12 (active)

Sequence	z-score
GGAAAACCUUGGACAGGAGTT against Olfr876	-0.267
GUACUAGCUAAUUGGGCCATT against Speer4b	0.651
CGAGAAUAUGUGAGAGCUUTT against Dcaf13	-0.793
GGUCAUUCAGUGGUGCACCTT against Skp1	-0.00227
GGUUUUGAGCAAAAUUCUATT against Nrd1	0.985
GGAGCAGUCUCCUUUUUGUTT against Pcnp	2.14 (active)
GGUUCACCUGGAUUCUGCATT against Clasrp	-2.1 (active)
GGAGAAAAUAAGCUGGUAGTT against Slc35f1	3.42 (active)
GCAACUUGUCAGAUGUUUCTT against Trpm7	3.35 (active)
GGACCCUCUAGAUGACCAATT against Trem2	-1.09
GGACGAUUCUUUUAUUUGATT against Fam78b	-1.22
GGUAUAAGGUCAUAGAAUUTT against E230016K23Rik	0.429
GCUUGUGCUGAAUUACACCTT against Vps35	2.11 (active)
GGUUUGAAAUAUUGUGGAUTT against Spdye4b	-1.23
GAAGCGAUGCUCAGAUCCATT against Serpina1d	0.136
GCAUGAUCGUGUUUGUUUATT against Srpk2	0.722
GCGAUUAACGGAUCGUACCTT against Letmd1	0.192
GCUUGAUGACUACCACUGATT against Rrp36	0.496
GGGACAACGCACUCCAACATT against 1810024B03Rik	0.904
CCAAACAGGCUUUUUUCCUTT against Snx31	-0.712
GCAUUAGGAAUUCAAUUAGTT against Adamts1	0.813
GGCUGUUUGCCAAAAAAAATT against Ppp1r16a	-0.36
GCACCGUGUGACCAUGAACTT against Akt1	3.96 (active)
